Laboratory results reported in the supplement of paper PMC10849652.
Targets with a hit are over-represented here; the source holds about 7,900 in all. About 0.6% of all pairs of compound and target were hits.

Experiments:
Assay in all cases: log2 fold change, soluble protein after heating vs DMSO (PISA); higher = thermal stabilisation; K562 cells, 10 uM, 30 min; active = over 0.2 and 3.5 SD of the protein, either way, in both replicates (recomputed)
[1] = compound: CC1=C(C=C(C=C1)NC(=O)C2=CC(=CC=C2)C(C)(C)C#N)NC3=CC4=C(C=C3)N=CN(C4=O)C
Procedure, shortened: (§1)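 Aliquots of K562 cells (2×10^6 cells/mL) treated with 10 μM compound for 30 min were heated for 3 min over 48°C-58°C. After pooling and extraction in PBS with 0.5% NP-40 at 4°C, soluble protein from a 21,000xg, 90 min spin was quantified by TMTpro 16plex LC-MS/MS with channel sums equalised. Thermal stability is expressed against control samples, from duplicates, as a log2 fold change.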

[2] = compound: CC1=C(C=C(C=C1)NC(=O)C2=CC(=CC=C2)N(C)C)NC(=O)C3=CC=C(C=C3)O
Procedure, shortened: as §1

[3] = compound: CC1=CC=C(C=C1)SC2=C3C=C(SC3=CN=C2)C(=O)N
Procedure, shortened: as §1

[4] = compound: CC1=NC(=CC=C1)C2=C(N=C(N2)C(C)(C)C)C3=CC4=NC=CN=C4C=C3
Procedure, shortened: as §1

Nexturastat A = compound: CCCCN(Cc1ccc(C(=O)NO)cc1)C(=O)Nc1ccccc1 [Nexturastat A]
Procedure, shortened: as §1

vemurafenib = compound: CCCS(=O)(=O)Nc1ccc(F)c(C(=O)c2c[nH]c3ncc(-c4ccc(Cl)cc4)cc23)c1F [vemurafenib]
Procedure, shortened: as §1

[5] = compound: CCCS(=O)(=O)Nc1ccc(F)c(C(=O)c2c[nH]c3ncc(Cl)cc23)c1F
Procedure, shortened: as §1

[6] = compound: CCCc1cc(C)[nH]c(=O)c1CNC(=O)c1cc(-c2ccnc(N3CCN(C)CC3)c2)cc2c1cnn2C(C)C
Procedure, shortened: as §1

givinostat = compound: CCN(CC)Cc1ccc2cc(COC(=O)Nc3ccc(C(=O)NO)cc3)ccc2c1 [givinostat]
Procedure, shortened: as §1

barasertib = compound: CCN(CCCOc1ccc2c(Nc3cc(CC(=O)Nc4cccc(F)c4)[nH]n3)ncnc2c1)CCOP(=O)(O)O [barasertib]
Procedure, shortened: as §1

Measured: log2 fold change

BAIAP2 isoform 4 (UniProt Q9UQB8)
inactive: [1] 0.034

ACSF3 (UniProt Q4G176)
inactive: [1] -0.002 | [2] 0.038 | [3] 0.007 | [4] 0.023 | Nexturastat A -0.005 | vemurafenib 0.029 | [5] 0.003 | [6] 0.008 | givinostat -0.022 | barasertib 0.051

ARL3 (UniProt P36405)
inactive: [1] -0.016 | [2] 0.018 | [3] 0.016 | [4] 0.025 | Nexturastat A -0.063 | vemurafenib 0.002 | [5] 0.059 | [6] -0.033 | givinostat 0.005 | barasertib -0.022

AFG1L (UniProt Q8WV93)
Chain of UniProt Q8WV93 (Q8WV93 whole entry, looked up): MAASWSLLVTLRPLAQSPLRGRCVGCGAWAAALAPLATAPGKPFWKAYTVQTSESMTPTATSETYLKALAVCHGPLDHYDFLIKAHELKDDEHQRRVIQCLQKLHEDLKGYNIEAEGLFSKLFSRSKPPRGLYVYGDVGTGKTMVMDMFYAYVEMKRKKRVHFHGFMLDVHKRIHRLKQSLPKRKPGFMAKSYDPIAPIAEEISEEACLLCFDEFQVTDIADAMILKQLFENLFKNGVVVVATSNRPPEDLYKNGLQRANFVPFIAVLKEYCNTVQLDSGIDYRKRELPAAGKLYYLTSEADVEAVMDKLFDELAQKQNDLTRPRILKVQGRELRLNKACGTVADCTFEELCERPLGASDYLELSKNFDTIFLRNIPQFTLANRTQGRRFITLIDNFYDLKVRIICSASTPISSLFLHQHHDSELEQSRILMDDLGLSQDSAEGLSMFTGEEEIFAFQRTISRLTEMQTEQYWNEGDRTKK
inactive: [1] 0.036 | [2] 0.037 | [3] 0.042 | [4] 0.015 | Nexturastat A -0.122 | vemurafenib 0.115 | [5] 0.041 | [6] -0.018 | givinostat 0.013 | barasertib 0.01

ATP9B (UniProt O43861)
Chain of UniProt O43861 (O43861 whole entry, looked up): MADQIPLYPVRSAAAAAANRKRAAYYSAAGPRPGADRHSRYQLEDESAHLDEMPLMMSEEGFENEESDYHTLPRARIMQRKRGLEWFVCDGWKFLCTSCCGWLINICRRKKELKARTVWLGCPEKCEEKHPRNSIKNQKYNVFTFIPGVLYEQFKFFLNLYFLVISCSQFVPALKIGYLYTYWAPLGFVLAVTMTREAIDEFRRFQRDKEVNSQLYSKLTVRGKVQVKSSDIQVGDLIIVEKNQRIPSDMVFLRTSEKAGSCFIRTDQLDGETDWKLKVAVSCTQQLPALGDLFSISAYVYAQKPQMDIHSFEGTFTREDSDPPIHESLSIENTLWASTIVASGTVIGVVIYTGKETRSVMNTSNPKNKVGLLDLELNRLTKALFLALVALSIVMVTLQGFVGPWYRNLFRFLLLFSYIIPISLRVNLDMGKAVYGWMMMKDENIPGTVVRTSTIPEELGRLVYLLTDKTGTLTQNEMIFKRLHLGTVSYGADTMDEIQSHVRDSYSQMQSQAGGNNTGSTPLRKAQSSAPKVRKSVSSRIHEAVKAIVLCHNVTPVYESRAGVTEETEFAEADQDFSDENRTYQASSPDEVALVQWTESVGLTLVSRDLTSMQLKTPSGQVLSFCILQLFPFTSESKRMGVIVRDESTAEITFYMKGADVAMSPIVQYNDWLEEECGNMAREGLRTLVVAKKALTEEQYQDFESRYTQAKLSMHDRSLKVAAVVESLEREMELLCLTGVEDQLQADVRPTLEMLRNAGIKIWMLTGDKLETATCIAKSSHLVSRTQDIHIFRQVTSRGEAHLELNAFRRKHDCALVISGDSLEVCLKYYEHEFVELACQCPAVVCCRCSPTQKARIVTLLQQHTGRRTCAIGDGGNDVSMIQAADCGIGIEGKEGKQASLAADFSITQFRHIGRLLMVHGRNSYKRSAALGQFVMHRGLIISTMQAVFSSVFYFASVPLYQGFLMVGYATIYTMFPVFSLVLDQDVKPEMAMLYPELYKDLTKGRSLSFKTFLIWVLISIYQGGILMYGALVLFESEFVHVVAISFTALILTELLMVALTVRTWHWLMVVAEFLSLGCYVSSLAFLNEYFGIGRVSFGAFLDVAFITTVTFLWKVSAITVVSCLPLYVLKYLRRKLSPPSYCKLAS
inactive: [1] -0.185 | [2] -0.007 | [3] -0.054 | [4] 0.061 | Nexturastat A 0.013 | vemurafenib -0.05 | [5] 0.01 | [6] -0.03 | givinostat 0.085 | barasertib 0.013

ASH2L (UniProt Q9UBL3)
inactive: [1] 0.018 | [2] -0.047 | [3] 0.003 | [4] 0.01 | Nexturastat A -0.003 | vemurafenib 0.057 | [5] 0.071 | [6] -0.022 | givinostat 0.031 | barasertib 0.007

AP2A2 isoform 2 (UniProt O94973)
inactive: [1] 0.084 | [2] 0 | [3] 0.01 | [4] 0.049 | Nexturastat A 0.004 | vemurafenib -0.008 | [5] 0.002 | [6] 0.038 | givinostat 0.003 | barasertib 0.002

ATG9A (UniProt Q7Z3C6)
Chain of UniProt Q7Z3C6 (Q7Z3C6 whole entry, looked up): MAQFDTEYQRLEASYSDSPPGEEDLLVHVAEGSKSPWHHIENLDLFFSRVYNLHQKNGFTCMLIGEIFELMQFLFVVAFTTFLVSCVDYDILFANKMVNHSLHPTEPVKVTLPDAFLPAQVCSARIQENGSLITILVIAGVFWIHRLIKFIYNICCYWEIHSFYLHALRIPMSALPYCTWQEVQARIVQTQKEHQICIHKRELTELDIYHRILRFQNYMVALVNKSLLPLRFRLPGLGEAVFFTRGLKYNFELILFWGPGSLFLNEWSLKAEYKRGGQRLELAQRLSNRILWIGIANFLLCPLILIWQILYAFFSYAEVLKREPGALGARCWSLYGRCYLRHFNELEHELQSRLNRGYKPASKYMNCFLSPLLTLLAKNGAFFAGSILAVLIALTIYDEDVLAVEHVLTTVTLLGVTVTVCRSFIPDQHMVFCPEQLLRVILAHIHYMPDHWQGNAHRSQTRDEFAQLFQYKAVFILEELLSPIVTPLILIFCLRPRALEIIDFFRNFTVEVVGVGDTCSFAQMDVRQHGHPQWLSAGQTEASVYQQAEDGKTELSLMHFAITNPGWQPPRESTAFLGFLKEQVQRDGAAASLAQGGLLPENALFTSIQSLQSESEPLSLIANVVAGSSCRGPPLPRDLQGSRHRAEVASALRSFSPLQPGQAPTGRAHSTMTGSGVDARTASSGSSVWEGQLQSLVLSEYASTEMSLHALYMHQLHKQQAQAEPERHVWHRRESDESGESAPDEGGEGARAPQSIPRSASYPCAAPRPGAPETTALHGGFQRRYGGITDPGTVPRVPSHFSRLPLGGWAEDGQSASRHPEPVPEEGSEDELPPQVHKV
inactive: [1] -0.019 | [2] -0.017 | [3] 0.038 | [4] 0.008 | Nexturastat A -0.018 | vemurafenib -0.006 | [5] 0.019 | [6] 0.007 | givinostat 0.019 | barasertib 0.045

ADRM1 (UniProt Q16186)
inactive: [1] 0.067 | [2] 0.009 | [3] -0.013 | [4] 0.024 | Nexturastat A 0.104 | vemurafenib -0.022 | [5] -0.028 | [6] 0.01 | givinostat 0.034 | barasertib -0.021

ARAF (UniProt P10398)
inactive: [1] 0.063 | [2] -0.049 | [3] -0.069 | [4] -0.007 | Nexturastat A 0.003 | vemurafenib 0.064 | [5] 0.123 | [6] 0.019 | givinostat 0.029 | barasertib 0.074

ACSL5 isoform 3 (UniProt Q9ULC5)
inactive: [1] 0.106 | [2] 0.061 | [3] -0.025 | [4] 0.088 | Nexturastat A -0.009 | vemurafenib 0.001 | [5] 0.083 | [6] -0.019 | givinostat -0.023 | barasertib 0.013

ARFGAP1 (UniProt Q8N6T3)
inactive: [1] -0.053 | [2] -0.168 | [3] 0.107 | [4] 0.034 | Nexturastat A 0.038 | vemurafenib 0.085 | [5] 0.124 | [6] 0.016 | givinostat 0.029 | barasertib 0.1

ARF4 (UniProt P18085)
Chain of UniProt P18085 (P18085 whole entry, looked up): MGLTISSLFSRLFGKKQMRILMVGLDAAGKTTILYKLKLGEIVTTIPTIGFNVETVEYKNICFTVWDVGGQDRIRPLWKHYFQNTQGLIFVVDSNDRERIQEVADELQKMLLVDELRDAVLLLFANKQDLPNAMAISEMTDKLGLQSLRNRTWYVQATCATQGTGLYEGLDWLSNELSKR
inactive: [1] 0.022 | [2] -0.014 | [3] 0 | [4] 0.012 | Nexturastat A -0.095 | vemurafenib 0.02 | [5] 0.022 | [6] 0.023 | givinostat 0.016 | barasertib 0.048

ATAD3A isoform 2 (UniProt Q9NVI7)
inactive: [1] -0.04 | [2] 0.005 | [3] 0.007 | [4] 0.017 | Nexturastat A 0.207 | vemurafenib 0.033 | [5] 0.052 | [6] 0 | givinostat 0.045 | barasertib 0.009

ACP1 isoform 2 (UniProt P24666)
inactive: [1] 0.008 | [2] -0.013 | [3] 0.025 | [4] -0.008 | Nexturastat A 0.08 | vemurafenib 0.031 | [5] 0.026 | [6] 0.043 | givinostat 0.058 | barasertib 0.074

BRK1 isoform 2 (UniProt Q8WUW1)
Chain of UniProt Q8WUW1 (Q8WUW1 whole entry, looked up): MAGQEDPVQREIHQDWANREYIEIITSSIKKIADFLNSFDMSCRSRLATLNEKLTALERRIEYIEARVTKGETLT
inactive: [1] -0.055 | [2] -0.076 | [3] 0.103 | [4] 0.069 | Nexturastat A -0.02 | vemurafenib 0.044 | [5] -0.004 | [6] 0.002 | givinostat 0.022 | barasertib 0.032

AGPS (UniProt O00116)
inactive: [1] 0.126 | [2] 0.012 | [3] 0.013 | [4] -0.001 | Nexturastat A -0.084 | vemurafenib 0.02 | [5] 0.041 | [6] -0.043 | givinostat -0.033 | barasertib 0.06

AARS2 (UniProt Q5JTZ9)
Chain of UniProt Q5JTZ9 (Q5JTZ9 whole entry, looked up): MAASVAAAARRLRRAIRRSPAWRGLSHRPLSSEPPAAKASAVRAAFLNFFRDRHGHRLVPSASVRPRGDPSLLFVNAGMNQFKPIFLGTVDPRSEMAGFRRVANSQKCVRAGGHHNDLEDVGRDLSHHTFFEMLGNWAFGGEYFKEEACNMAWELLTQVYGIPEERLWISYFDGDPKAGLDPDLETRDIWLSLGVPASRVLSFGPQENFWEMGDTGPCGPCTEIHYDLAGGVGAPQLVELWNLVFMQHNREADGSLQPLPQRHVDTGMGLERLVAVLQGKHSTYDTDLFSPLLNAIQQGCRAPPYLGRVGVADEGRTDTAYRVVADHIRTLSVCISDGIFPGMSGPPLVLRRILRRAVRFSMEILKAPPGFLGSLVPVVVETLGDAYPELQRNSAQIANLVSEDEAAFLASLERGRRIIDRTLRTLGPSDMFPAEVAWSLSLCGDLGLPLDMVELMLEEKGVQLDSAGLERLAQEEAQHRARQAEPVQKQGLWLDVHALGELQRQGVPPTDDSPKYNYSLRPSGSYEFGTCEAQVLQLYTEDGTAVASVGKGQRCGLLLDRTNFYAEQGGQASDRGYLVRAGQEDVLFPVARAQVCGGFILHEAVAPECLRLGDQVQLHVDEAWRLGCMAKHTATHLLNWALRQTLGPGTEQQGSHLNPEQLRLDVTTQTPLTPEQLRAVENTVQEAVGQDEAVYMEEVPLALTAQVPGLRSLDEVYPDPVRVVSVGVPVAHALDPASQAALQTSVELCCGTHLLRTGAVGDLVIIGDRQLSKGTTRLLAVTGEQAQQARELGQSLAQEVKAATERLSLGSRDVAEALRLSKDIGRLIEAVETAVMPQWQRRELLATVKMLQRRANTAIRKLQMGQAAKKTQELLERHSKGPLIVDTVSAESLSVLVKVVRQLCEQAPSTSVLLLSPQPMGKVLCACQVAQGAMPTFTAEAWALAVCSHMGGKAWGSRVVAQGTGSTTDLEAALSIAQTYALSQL
inactive: [1] -0.003 | [2] -0.047 | [3] 0.017 | [4] 0.079 | Nexturastat A -0.015 | vemurafenib 0.045 | [5] 0.04 | [6] 0.049 | givinostat 0.05 | barasertib 0.058

AARSD1 isoform 3 (UniProt Q9BTE6)
inactive: [1] 0.016 | [2] -0.04 | [3] -0.003 | [4] 0.034 | Nexturastat A -0.077 | vemurafenib 0.003 | [5] 0.122 | [6] 0.03 | barasertib 0.032
active: givinostat -0.273

AKAP8 (UniProt O43823)
active: Nexturastat A 0.313
inactive: [1] -0.082 | [2] 0.029 | [3] -0.03 | [4] -0.009 | vemurafenib -0.062 | [5] -0.05 | [6] -0.034 | givinostat -0.027 | barasertib 0.024

APAF1 (UniProt O14727)
Chain of UniProt O14727 (O14727 whole entry, looked up): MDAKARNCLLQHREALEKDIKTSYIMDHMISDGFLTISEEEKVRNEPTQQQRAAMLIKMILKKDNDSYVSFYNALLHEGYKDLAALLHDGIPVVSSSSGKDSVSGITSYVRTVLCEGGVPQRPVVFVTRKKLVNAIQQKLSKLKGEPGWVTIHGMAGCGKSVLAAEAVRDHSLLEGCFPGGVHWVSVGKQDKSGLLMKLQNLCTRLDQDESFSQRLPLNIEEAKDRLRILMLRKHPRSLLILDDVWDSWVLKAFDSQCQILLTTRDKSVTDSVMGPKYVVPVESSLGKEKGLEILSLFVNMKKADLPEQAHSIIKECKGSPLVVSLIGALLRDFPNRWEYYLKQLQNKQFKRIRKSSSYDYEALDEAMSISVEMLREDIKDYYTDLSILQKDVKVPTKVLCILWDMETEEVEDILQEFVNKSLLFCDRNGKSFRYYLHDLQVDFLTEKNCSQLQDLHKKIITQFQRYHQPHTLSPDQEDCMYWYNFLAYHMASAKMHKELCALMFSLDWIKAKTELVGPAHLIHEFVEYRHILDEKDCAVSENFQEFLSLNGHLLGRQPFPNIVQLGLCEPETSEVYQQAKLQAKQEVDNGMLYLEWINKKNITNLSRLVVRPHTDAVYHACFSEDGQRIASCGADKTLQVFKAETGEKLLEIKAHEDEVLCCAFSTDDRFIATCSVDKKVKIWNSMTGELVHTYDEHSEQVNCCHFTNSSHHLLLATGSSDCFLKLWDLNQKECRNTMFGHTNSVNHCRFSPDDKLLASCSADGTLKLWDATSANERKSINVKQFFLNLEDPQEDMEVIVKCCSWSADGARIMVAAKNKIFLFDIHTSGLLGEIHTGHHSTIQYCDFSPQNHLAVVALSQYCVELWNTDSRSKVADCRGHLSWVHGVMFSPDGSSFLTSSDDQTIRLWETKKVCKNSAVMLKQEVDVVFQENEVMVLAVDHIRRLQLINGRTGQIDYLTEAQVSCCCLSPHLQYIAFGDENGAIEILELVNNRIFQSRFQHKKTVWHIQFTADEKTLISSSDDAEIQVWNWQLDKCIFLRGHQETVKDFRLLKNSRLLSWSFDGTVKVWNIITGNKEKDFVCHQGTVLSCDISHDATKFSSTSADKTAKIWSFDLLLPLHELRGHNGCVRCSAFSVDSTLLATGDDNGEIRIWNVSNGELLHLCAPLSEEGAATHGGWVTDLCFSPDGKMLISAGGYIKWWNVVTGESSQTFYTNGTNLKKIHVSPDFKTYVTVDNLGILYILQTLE
inactive: [1] 0.023 | [2] 0.014 | [3] -0.003 | [4] -0.125 | Nexturastat A 0.056 | vemurafenib -0.006 | [5] -0.068 | [6] -0.1
active: givinostat 0.395

BAD (UniProt Q92934)
inactive: [1] -0.198 | [2] 0.007 | [3] -0.021 | [4] -0.051 | vemurafenib -0.076 | [5] -0.037 | [6] 0.05 | givinostat -0.133 | barasertib -0.003
active: Nexturastat A -0.324

ADD3 isoform 2 (UniProt Q9UEY8)
inactive: [1] 0.034 | [2] -0.021 | [3] -0.08 | [4] -0.017 | Nexturastat A -0.029 | vemurafenib 0.059 | [5] 0.014 | [6] -0.017

ATP5ME (UniProt P56385)
Chain of UniProt P56385 (P56385 whole entry, looked up): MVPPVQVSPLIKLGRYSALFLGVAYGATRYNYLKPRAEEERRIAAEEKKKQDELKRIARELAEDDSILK
inactive: [1] 0.036 | [2] -0.037 | [3] 0.031 | [4] 0.011 | Nexturastat A -0.035 | vemurafenib -0.003 | [5] -0.041 | [6] -0.041 | givinostat 0.027 | barasertib 0.007

ALDH1B1 (UniProt P30837)
inactive: [1] 0.054 | [2] 0.008 | [3] 0.128 | [4] 0.017 | Nexturastat A -0.104 | vemurafenib 0.011 | [5] 0.032 | [6] -0.016 | givinostat 0.032 | barasertib -0.001

APPL1 (UniProt Q9UKG1)
inactive: [1] 0.012 | [2] 0.008 | [3] 0.035 | [4] 0.015 | Nexturastat A -0.032 | vemurafenib 0.066 | [5] 0.017 | [6] -0.033 | givinostat 0.039 | barasertib 0.02

ARGLU1 (UniProt Q9NWB6)
inactive: [1] 0.046 | [2] 0.055 | [3] -0.136 | [4] -0.044 | Nexturastat A 0.147 | vemurafenib 0.061 | [5] -0.045 | [6] -0.009 | givinostat 0.001 | barasertib -0.075

ACP2 (UniProt P11117)
inactive: [1] -0.014 | [2] -0.013 | [3] 0.029 | [4] -0.027 | Nexturastat A -0.08 | vemurafenib 0.017 | [5] -0.023 | [6] -0.038 | givinostat 0 | barasertib 0.016

ABHD16A (UniProt O95870)
inactive: [1] 0.01 | [2] -0.084 | [3] -0.051 | [4] -0.057 | Nexturastat A 0.118 | vemurafenib -0.001 | [5] -0.036 | [6] 0.09 | givinostat 0.037 | barasertib 0.008

ASB6 (UniProt Q9NWX5)
inactive: [1] -0.085 | [2] -0.033 | [3] 0.117 | [4] -0.175 | Nexturastat A 0.125 | vemurafenib -0.144 | [5] 0.108 | [6] -0.039 | givinostat 0.108 | barasertib 0.031

ARL1 (UniProt P40616)
inactive: [1] 0.057 | [2] -0.012 | [3] 0.162 | [4] 0.054 | Nexturastat A -0.119 | vemurafenib 0.037 | [5] 0.116 | [6] 0.071 | givinostat 0.07 | barasertib 0.007
